Here are results for 1 sequence from PMC7862700, “An all-to-all approach to the identification of sequence-specific readers for epigenetic DNA modifications on cytosine”.

Holding throughout (experiment): DAPPL (digital affinity profiling via proximity ligation, sequencing); 10 mM Tris-HCl pH 7.5, 50 mM NaCl, 1 mM DTT, 4% glycerol, room temperature, 30 min; GST-TFs on glutathione beads, 16-mer random dsDNA library, 0.1% formaldehyde crosslink after washing; high values mean tight binding
One experiment concerns the target T1, FEV (Homo sapiens, UniProt Q99581 1-238).
T1 sequence: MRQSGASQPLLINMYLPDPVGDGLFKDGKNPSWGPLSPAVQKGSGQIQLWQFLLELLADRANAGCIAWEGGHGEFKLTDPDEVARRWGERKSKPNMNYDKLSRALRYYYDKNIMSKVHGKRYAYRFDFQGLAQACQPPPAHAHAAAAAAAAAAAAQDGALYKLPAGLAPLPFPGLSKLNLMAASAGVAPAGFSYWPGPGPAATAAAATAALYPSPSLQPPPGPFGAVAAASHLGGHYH
Conditions: protein: recombinant; tags: N-terminal GST; dsDNA, one strand shown. In short, it runs like this:
(§1)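 Sequencing on an Illumina NextSeq500 followed washing, crosslinking with 0.1% formaldehyde, proximity ligation (BsaI/T4 ligase, 1 h, 37 °C) and PCR amplification of pools that had been incubated for 30 min at room temperature with 200 nmole of a random double-stranded 16-mer DNA library in Tris/NaCl/DTT/glycerol buffer. Each pool held DNA-barcoded human transcription factors, expressed in yeast as GST fusions and captured on glutathione beads, plus a tag-only sample. Binding signal is a hexamer's read frequency for a factor divided by its frequency in the tag-only sample.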

Another experiment has as its target ETV5 (Homo sapiens, UniProt P41161 1-510). Particulars: protein: recombinant; tags: N-terminal GST; dsDNA, one strand shown. The gist of the method: as §1
The next experiment concerns the target HSF1 (Homo sapiens, UniProt Q00613 1-529). Particulars: protein: recombinant; tags: N-terminal GST; chain copies: 3; dsDNA, one strand shown. In short, it runs like this: as §1
The next experiment concerns the target T2, SPIC (Homo sapiens, UniProt Q8N5J4 1-248).
T2 sequence: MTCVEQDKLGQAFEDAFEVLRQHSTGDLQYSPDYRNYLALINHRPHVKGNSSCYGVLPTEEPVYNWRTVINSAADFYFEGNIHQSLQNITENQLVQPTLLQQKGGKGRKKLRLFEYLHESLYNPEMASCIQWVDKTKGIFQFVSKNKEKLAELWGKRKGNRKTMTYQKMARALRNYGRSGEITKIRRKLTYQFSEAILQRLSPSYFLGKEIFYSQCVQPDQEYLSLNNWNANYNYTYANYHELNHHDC
Particulars: protein: recombinant; tags: N-terminal GST; dsDNA, one strand shown. The gist of the method:
as §1

The target in the next experiment is ELF4 (Homo sapiens, UniProt Q99607 1-663). Conditions: protein: recombinant; tags: N-terminal GST; dsDNA, one strand shown. The gist of the method:
as §1

A further experiment deals with T3, ELK4 (Homo sapiens, UniProt P28324-2 1-405).
T3 sequence: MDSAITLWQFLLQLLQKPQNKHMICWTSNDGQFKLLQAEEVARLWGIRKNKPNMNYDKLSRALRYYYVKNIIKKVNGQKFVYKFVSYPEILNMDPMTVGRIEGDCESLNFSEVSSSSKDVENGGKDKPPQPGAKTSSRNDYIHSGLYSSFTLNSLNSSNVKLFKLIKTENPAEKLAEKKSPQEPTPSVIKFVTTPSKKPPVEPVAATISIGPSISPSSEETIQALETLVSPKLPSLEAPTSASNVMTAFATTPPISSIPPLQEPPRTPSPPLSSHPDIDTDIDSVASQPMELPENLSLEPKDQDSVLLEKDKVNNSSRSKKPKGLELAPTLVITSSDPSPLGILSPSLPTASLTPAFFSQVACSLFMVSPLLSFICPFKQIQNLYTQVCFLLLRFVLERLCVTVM
Conditions: protein: recombinant; tags: N-terminal GST; dsDNA, one strand shown. In short, it runs like this: as §1

For the next experiment, the target named is T4, ETV2 (Homo sapiens, UniProt O00321 1-342).
T4 sequence: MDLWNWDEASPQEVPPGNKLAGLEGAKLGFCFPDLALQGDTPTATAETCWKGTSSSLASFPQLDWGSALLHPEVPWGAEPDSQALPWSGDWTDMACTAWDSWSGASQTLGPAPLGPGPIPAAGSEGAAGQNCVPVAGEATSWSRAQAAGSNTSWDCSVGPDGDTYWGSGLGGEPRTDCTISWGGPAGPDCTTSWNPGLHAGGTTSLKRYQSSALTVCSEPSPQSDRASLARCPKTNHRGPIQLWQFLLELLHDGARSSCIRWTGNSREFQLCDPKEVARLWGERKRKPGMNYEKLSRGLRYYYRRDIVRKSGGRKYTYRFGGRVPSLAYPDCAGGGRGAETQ
Particulars: protein: recombinant; tags: N-terminal GST; dsDNA, one strand shown. The gist of the method: as §1

For a further experiment, the target named is T5, ELF3 (Homo sapiens, UniProt P78545 1-371).
T5 sequence: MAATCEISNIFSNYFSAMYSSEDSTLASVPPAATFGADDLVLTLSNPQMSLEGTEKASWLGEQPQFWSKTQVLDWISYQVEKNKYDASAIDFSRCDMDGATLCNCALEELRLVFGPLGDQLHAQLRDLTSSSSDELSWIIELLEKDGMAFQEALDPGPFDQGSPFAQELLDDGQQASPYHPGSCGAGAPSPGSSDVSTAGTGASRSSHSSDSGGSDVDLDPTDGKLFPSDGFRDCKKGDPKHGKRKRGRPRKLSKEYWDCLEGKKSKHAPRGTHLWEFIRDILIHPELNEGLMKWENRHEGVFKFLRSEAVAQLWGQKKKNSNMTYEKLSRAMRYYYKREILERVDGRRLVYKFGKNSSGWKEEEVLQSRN
Particulars: protein: recombinant; tags: N-terminal GST; dsDNA, one strand shown. In short, it runs like this:
as §1

Another experiment addresses CRX (Homo sapiens, UniProt O43186 1-299). Particulars: protein: recombinant; tags: N-terminal GST; dsDNA, one strand shown. The gist of the method: as §1
Another experiment addresses ETV1 (Homo sapiens, UniProt P50549 1-477). Particulars: protein: recombinant; tags: N-terminal GST; dsDNA, one strand shown. The gist of the method: as §1
The next experiment concerns the target T6, ERF (Homo sapiens, UniProt P50548 1-548).
T6 sequence: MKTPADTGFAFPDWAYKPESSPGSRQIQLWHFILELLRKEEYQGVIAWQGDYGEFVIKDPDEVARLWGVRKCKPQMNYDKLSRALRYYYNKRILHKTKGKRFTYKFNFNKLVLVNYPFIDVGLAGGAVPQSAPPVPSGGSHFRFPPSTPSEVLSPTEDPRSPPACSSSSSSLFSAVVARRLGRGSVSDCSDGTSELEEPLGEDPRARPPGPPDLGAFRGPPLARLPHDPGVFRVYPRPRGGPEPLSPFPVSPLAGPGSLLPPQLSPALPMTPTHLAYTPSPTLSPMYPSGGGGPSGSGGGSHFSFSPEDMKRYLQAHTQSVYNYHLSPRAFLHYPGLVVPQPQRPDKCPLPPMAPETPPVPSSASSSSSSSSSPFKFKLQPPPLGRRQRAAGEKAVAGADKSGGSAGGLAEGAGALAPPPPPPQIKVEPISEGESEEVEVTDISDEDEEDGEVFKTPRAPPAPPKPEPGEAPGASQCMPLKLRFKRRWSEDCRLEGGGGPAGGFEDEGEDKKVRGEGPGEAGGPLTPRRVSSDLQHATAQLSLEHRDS
Conditions: protein: recombinant; tags: N-terminal GST; dsDNA, one strand shown. The gist of the method:
as §1

The target of another experiment is T7, ETV3L (Homo sapiens, UniProt Q6ZN32 1-361).
T7 sequence: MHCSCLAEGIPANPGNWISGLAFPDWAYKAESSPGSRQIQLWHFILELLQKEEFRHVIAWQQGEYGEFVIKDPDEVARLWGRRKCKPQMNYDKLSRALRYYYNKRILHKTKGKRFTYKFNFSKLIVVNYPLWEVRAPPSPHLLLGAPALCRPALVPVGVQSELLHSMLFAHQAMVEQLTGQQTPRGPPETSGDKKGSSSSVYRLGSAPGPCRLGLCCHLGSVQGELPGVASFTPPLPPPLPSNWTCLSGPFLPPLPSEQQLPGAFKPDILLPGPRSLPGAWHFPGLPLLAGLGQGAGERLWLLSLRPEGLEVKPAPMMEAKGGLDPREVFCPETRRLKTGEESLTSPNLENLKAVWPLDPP
Particulars: protein: recombinant; tags: N-terminal GST; dsDNA, one strand shown. The gist of the method:
as §1

For a further experiment, the target named is T8, ETS2 (Homo sapiens, UniProt P15036 1-469).
T8 sequence: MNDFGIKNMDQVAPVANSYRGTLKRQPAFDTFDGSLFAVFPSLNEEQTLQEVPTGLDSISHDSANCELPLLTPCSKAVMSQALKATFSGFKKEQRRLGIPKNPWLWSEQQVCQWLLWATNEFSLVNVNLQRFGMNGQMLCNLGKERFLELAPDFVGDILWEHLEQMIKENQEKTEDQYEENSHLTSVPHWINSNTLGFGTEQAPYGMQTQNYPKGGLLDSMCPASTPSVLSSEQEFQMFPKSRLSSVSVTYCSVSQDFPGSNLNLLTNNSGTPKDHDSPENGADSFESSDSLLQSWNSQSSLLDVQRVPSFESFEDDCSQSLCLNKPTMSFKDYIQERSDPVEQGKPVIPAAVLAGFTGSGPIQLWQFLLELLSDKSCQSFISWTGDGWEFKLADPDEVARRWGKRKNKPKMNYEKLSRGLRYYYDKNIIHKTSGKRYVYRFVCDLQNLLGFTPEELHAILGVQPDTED
Conditions: protein: recombinant; tags: N-terminal GST; dsDNA, one strand shown. The gist of the method:
as §1

For the next experiment, the target named is T9, SPDEF (Homo sapiens, UniProt O95238 1-335).
T9 sequence: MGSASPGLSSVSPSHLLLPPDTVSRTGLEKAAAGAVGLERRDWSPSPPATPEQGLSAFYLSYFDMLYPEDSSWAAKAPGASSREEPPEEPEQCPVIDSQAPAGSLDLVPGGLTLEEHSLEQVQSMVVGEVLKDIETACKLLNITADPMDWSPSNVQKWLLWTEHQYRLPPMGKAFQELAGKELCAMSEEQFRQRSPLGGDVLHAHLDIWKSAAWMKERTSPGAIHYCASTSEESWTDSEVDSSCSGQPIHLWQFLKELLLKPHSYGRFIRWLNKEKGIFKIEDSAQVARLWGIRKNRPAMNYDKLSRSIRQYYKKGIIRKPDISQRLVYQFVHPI
Conditions: protein: recombinant; tags: N-terminal GST; dsDNA, one strand shown. In short, it runs like this: as §1

The target in another experiment is T10, ETV7 (Homo sapiens, UniProt Q9Y603 1-341).
T10 sequence: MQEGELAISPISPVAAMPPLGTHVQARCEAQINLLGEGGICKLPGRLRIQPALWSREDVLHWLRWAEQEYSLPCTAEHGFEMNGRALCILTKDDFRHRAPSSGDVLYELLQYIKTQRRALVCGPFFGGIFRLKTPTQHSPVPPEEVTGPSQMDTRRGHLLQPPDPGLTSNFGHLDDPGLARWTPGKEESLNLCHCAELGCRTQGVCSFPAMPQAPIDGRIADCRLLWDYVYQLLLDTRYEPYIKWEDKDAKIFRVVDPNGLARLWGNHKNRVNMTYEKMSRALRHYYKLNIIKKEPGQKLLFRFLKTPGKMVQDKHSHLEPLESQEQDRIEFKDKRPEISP
Particulars: protein: recombinant; tags: N-terminal GST; dsDNA, one strand shown. The gist of the method: as §1

In the next experiment the target is T11, ELF5 (Homo sapiens, UniProt Q9UKW6-2 1-255).
T11 sequence: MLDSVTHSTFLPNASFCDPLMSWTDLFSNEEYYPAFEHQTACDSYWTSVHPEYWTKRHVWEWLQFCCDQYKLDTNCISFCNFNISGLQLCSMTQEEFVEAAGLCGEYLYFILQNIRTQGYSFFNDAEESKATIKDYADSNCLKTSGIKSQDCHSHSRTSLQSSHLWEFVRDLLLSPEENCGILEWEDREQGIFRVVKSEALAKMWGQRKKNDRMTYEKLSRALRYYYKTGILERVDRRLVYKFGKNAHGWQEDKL
Particulars: protein: recombinant; tags: N-terminal GST; dsDNA, one strand shown. The gist of the method: as §1

A further experiment has as its target T12, ETV3 (Homo sapiens, UniProt P41162-2 1-143).
T12 sequence: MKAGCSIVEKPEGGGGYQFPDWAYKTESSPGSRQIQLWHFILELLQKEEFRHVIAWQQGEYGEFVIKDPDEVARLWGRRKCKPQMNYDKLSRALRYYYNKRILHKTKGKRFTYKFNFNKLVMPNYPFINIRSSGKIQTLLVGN
Particulars: protein: recombinant; tags: N-terminal GST; dsDNA, one strand shown. The gist of the method: as §1

Another experiment deals with ETV6 (Homo sapiens, UniProt P41212 1-452). Conditions: protein: recombinant; tags: N-terminal GST; dsDNA, one strand shown. The gist of the method: as §1
Sequence of ETV6 (P41212 whole entry): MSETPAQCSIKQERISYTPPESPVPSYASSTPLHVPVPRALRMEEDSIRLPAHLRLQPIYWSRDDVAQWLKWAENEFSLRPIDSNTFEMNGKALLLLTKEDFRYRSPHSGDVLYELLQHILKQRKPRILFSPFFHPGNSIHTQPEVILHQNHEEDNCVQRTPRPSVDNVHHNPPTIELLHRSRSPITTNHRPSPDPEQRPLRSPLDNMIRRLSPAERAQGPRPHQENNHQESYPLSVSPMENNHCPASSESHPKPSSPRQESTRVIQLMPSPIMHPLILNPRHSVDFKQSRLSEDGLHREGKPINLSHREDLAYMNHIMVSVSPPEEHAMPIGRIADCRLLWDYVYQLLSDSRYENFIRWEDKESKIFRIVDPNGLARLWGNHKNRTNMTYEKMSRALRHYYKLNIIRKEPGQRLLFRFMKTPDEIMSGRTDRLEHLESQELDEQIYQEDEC

Sequence of ETV5 (P41161 whole entry): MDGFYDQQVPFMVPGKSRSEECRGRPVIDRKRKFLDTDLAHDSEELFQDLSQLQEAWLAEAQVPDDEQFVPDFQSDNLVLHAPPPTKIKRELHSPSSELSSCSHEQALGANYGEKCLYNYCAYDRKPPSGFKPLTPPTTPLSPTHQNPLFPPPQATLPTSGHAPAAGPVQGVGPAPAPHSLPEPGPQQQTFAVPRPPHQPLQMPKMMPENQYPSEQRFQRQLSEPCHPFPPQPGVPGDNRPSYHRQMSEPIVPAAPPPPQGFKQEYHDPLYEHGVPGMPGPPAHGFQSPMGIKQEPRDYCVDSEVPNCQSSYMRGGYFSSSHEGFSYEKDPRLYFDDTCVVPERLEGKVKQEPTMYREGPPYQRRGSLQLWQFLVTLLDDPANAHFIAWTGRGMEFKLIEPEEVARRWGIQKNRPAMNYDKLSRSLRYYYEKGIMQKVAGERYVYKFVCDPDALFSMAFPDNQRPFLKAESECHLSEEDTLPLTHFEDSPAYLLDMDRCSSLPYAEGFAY
Sequence of ETV1 (P50549 whole entry): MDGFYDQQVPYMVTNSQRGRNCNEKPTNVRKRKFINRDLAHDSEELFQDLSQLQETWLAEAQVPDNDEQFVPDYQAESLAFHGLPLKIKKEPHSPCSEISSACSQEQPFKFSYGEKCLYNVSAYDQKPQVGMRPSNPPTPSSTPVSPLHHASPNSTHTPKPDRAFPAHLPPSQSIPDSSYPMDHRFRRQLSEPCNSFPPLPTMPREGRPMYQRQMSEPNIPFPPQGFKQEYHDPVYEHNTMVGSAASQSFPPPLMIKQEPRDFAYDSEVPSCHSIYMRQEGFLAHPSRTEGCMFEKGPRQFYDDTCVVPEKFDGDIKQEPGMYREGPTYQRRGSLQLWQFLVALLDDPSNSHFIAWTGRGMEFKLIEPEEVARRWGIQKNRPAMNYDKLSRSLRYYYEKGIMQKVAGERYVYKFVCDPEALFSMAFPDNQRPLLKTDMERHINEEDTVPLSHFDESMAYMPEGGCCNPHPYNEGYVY
Sequence of HSF1 (Q00613 whole entry): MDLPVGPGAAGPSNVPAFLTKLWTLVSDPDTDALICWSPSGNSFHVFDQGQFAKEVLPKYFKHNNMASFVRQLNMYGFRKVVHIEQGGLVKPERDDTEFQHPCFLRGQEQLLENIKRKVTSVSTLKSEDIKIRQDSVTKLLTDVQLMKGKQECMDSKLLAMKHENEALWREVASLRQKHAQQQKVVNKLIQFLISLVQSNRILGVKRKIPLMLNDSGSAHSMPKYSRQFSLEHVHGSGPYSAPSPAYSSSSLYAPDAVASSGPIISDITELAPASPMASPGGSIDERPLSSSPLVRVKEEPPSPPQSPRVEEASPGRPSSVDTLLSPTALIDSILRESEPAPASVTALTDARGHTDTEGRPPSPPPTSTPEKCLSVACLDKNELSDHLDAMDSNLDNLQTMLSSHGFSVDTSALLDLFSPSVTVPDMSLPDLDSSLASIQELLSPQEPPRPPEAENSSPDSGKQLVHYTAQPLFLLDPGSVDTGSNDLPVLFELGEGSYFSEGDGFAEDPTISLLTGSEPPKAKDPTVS
Sequence of ELF4 (Q99607 whole entry): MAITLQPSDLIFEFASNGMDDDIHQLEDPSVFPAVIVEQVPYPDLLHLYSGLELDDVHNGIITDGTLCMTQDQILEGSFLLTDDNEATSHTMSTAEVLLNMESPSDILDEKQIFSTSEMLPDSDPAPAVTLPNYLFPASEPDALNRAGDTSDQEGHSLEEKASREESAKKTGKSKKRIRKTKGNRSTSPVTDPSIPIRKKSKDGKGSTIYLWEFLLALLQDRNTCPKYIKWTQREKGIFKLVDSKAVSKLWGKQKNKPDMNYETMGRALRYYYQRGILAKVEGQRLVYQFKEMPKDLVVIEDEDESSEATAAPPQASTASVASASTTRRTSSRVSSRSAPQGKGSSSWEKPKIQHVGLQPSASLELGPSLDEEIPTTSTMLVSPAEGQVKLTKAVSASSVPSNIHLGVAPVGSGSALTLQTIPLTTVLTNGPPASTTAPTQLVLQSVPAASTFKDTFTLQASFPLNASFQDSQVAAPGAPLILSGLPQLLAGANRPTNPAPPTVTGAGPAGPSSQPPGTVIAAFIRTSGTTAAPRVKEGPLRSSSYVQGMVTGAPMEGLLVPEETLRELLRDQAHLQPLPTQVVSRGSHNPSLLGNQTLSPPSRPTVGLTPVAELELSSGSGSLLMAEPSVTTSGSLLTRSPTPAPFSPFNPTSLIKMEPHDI
Sequence of CRX (O43186 whole entry): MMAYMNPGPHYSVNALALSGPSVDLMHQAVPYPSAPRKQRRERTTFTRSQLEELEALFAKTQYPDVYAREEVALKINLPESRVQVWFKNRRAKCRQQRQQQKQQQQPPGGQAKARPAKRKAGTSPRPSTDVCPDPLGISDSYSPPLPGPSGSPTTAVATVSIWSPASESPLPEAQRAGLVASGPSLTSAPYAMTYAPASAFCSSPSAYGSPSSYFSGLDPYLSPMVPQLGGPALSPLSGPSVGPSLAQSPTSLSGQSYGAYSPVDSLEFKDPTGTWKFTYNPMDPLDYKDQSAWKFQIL

As for AATGTA, the binding signal is 1.12 fold enrichment (6-mer frequency, TF over GST control) with FEV; 1.11 fold enrichment (6-mer frequency, TF over GST control) with ETV5; 1.16 fold enrichment (6-mer frequency, TF over GST control) with HSF1; 1.12 fold enrichment (6-mer frequency, TF over GST control) with SPIC; 1.11 fold enrichment (6-mer frequency, TF over GST control) in the experiment with ELF4; 1.32 fold enrichment (6-mer frequency, TF over GST control) in the experiment with ELK4. Besides, the binding signal with ETV2 was 1.32 fold enrichment (6-mer frequency, TF over GST control); in the experiment with ELF3, 1.16 fold enrichment (6-mer frequency, TF over GST control); in the experiment with CRX it was 1.1 fold enrichment (6-mer frequency, TF over GST control); with ETV1, 1.23 fold enrichment (6-mer frequency, TF over GST control); with ERF, 1.14 fold enrichment (6-mer frequency, TF over GST control); with ETV3L, 1.1 fold enrichment (6-mer frequency, TF over GST control). For the same sequence, the binding signal in the experiment with ETS2 was 1.25 fold enrichment (6-mer frequency, TF over GST control); with SPDEF, 1.2 fold enrichment (6-mer frequency, TF over GST control); with ETV7, 1.15 fold enrichment (6-mer frequency, TF over GST control); in the experiment with ELF5 it was 1.21 fold enrichment (6-mer frequency, TF over GST control); with ETV3, 1.17 fold enrichment (6-mer frequency, TF over GST control); in the experiment with ETV6, 1.15 fold enrichment (6-mer frequency, TF over GST control).
